This is an account of results in PubChem BioAssay (NCI).

About 83,000 compounds went through this panel and 20% of them were active in at least one assay; those are over-represented in the sample as a whole.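 Compound tested at a single concentration for 48 hours in 96-well plates; a percent growth value below 10 was scored as active.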 Calls of active or inactive are those of the source.

The experiment concerns MDA-MB-468 breast. As to the kind of experiment: NCI-60 one-dose screen, 48 h (100 = growth as untreated, 0 = no growth, -100 = all killed). Particulars: 10 µM unless noted.
Take `O=C1C(c2c(O)[nH]c3ncccc23)=Nc2ccccc21`: the growth was 42.6% (inactive).

As to `O=C1NC(SCc2ccc(F)cc2)=N/C1=C/c1cccc(OCc2ccc(Cl)cc2)c1`, the growth is 62.9% (inactive).

On to `CCCCN(CCCC)CC(O)c1ccc(OCc2ccccc2)c2ccccc12` (stereo not given), for which the growth is 114% (inactive).

`N/C(=N\C(N)=N\c1nc2ccccc2s1)c1cccc(Br)c1`: the growth was 90.6% (inactive).

Consider `COc1ccc(/C=C(/C(=O)N2CCN(Cc3ccccc3)CC2)c2cc(OC)c(OC)c(OC)c2)cc1O`, for which the growth is 20.4% (inactive).

In the case of `CCOC(=O)CSSCC(=O)OCC`, the growth is 117% (inactive).

In the case of `CCN(CC)S(=O)(=O)c1ccc(-c2nc(C(Cl)Cl)nc3cc(C)nn23)cc1`, the growth is -33.6% (active).

For `CC(C)(C)CC(C)(C)c1ccc(OCCOCCSC(=N)N)cc1`, the growth is -47.3% (active).

Turning to `CSc1nc2c(c(=O)[nH]1)N=C1c3ccccc3C(=O)C1C(c1ccc(F)cc1)N2` (stereo not given), the growth was 21.7% (inactive).

Consider `COc1ccc(C(=O)/C=C/C23c4ccccc4C(c4ccccc42)C2C(=O)NC(=O)C23)cc1` (stereo not given), for which the growth was 98.7% (inactive).

In the case of `CCN(CC)CCCNc1nccc2ccc(Cl)cc12`, the growth is 97.5% (inactive).

Regarding `NCCCNc1nc2ccccc2c2c(=O)c3cccc(F)c3sc12`, the growth is -11.3% (active).

Regarding `O=S1(=O)c2ccccc2Oc2ccccc21`, the growth was 96.4% (inactive).

For `CCCCCCCCCCCCCCCCC(=O)O`, the growth is 102% (inactive).

Regarding `C=C(C[C@@](O)(C(=O)Oc1ccccc1)C(=O)C1CCCCC1)c1ccccc1`, the growth was 85.3% (inactive).

`Cc1cc(I)nc2ccccc12`: the growth was 109% (inactive).

For `COc1cc2c(c(OC)c1OC)-c1ccc(N=NC(N)=S)c(=O)cc1[C@@H](NC(C)=O)CC2`, the growth is -40.8% (active).

In the case of `COc1ccc(-c2cc(C(=O)Nc3ccc(C)cc3)nc3[nH]c(=O)sc23)cc1`, the growth is 66.6% (inactive).

For `COc1ccc(-c2csc(NC(=O)CN3CCN(CCO)CC3)n2)cc1NS(=O)(=O)c1cccc2c(N(C)C)cccc12`, the growth is 55.6% (inactive).

Consider `c1ccc2cc(Cn3cc(CSc4nc5ccccc5s4)nn3)ccc2c1`, for which the growth was 106% (inactive).

Take `O=C(Nc1ncc(Cc2ccccc2)s1)c1ccc2c(c1)OCCCO2`: the growth is 7.91% (active).

With `NC(CC(N)C(=O)O)C(=O)O` (stereo not given), the growth was 90.5% (inactive).

Take `COC(=O)c1c2c(c(C)[n+]([O-])c1C)C(=O)C=C(NCc1ccc(Cl)cc1)C2=O`: the growth is -67% (active).

Take `COc1c(-c2c3sc(=O)[nH]c3nc3c2c(=O)[nH]n3C(C)C)cc2c(c1OC)OCO2`: the growth was 102% (inactive).

`Cc1cc2nc3c4cc(C=O)ccc4n(CCN(C)C)c3nc2cc1C`: the growth is -5.88% (active).

As for `COc1cc(NCCN(CC(C)C)C2CCCC2)c2ncccc2c1`, the growth is -13.9% (active).

Consider `CCN(CC)CCC(CNc1ccnc2cc(Cl)ccc12)c1ccc(Cl)cc1` (stereo not given), for which the growth is -86.6% (active).

For the compound `COc1ccccc1C(=O)Nc1cccc2c1C(=O)C(=O)C=C2`, the growth is 103% (inactive).

For `Cn1cccc1C(=O)C1C(c2cccc([N+](=O)[O-])c2)C2C3CCCCC3CN2C12C(=O)Nc1ccc(Cl)cc12` (stereo not given), the growth was 32% (inactive).

As to `CCOC(=O)c1ccc(Nc2ncnc3ccc(NC(=O)c4ccccc4)cc23)cc1`, the growth was 88.9% (inactive).

For `CCN(CC)C(CC(=O)c1ccccc1)C(=O)c1ccccc1` (stereo not given), the growth was 56.1% (inactive).

With `O=c1c2cc(-c3ccc(F)cc3F)ccc2n(Nc2ccccc2)c(=O)n1-c1cccc(C(F)(F)F)c1`, the growth is -10.4% (active).

On to `CS(=O)(=O)c1c(Nc2ccccc2)n[nH]c1N`, for which the growth is 110% (inactive).

As to `COc1ccc2[nH]c(=O)c(/C=N/Nc3nc(-c4ccccc4)cs3)c(O)c2c1`, the growth was 87.6% (inactive).

Turning to `CCc1n(Cc2ccc3ccccc3c2)cc[n+]1Cc1ccc2ccccc2c1`, the growth was -22.9% (active).

Regarding `Cc1ccc(S(=O)(=O)N2CCc3ccccc3CC2)cc1`, the growth is -4.8% (active).

In the case of `C/C=C1\SC(=S)NC1=O`, the growth was 114% (inactive).

With `Cc1cc(=O)c2cc3nc(-c4cccnc4)oc3c(Br)c2o1`, the growth is 96.4% (inactive).

As for `Nc1cc(O)cc2cccnc12`, the growth is 109% (inactive).

For the compound `CN1CCN(c2ccc(Nc3nc(NCCNC(=O)c4ccccc4)c4sccc4n3)cc2)CC1`, the growth is 45.3% (inactive).
